# Assay results: PMC7862700, “An all-to-all approach to the identification of sequence-specific readers for epigenetic DNA modifications on cytosine”
# Tests used:
# Test in all cases: DAPPL (digital affinity profiling via proximity ligation, sequencing); 10 mM Tris-HCl pH 7.5, 50 mM NaCl, 1 mM DTT, 4% glycerol, room temperature, 30 min; GST-TFs on glutathione beads, 16-mer random dsDNA library, 0.1% formaldehyde crosslink after washing; high values mean tight binding
# Details in all cases: protein: recombinant; tags: N-terminal GST; dsDNA, one strand shown
# FLI1 = molecular target: T1, FLI1 (Homo sapiens, UniProt Q01543 1-452)
# T1 sequence: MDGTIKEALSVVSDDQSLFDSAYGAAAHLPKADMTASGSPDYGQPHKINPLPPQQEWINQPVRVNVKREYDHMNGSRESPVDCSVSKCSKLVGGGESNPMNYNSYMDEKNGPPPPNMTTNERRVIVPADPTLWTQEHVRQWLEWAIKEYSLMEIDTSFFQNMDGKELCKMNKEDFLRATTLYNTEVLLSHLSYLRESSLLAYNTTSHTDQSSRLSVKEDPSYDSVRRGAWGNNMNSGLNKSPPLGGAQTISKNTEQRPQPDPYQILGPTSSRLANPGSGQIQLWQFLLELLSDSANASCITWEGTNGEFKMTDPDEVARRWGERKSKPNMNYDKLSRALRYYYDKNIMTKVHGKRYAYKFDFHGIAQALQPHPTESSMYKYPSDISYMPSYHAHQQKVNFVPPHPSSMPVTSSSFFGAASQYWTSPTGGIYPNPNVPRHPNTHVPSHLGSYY
# How it was run: (§1)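 After expression in yeast as GST fusions, human transcription factors were bound to glutathione beads, DNA-barcoded and mixed with a tag-only sample. The pools were incubated with 200 nmole of a 16-mer random double-stranded DNA library in Tris/NaCl/DTT/glycerol buffer (30 min, room temperature), washed and crosslinked with 0.1% formaldehyde. Proximity ligation with BsaI/T4 ligase ran for 1 h at 37 °C, before PCR amplification and sequencing on an Illumina NextSeq500. Binding signal is a hexamer's read frequency for a factor divided by its frequency for the tag-only sample.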
# ELK1 = molecular target: T2, ELK1 (Homo sapiens, UniProt P19419 1-428)
# T2 sequence: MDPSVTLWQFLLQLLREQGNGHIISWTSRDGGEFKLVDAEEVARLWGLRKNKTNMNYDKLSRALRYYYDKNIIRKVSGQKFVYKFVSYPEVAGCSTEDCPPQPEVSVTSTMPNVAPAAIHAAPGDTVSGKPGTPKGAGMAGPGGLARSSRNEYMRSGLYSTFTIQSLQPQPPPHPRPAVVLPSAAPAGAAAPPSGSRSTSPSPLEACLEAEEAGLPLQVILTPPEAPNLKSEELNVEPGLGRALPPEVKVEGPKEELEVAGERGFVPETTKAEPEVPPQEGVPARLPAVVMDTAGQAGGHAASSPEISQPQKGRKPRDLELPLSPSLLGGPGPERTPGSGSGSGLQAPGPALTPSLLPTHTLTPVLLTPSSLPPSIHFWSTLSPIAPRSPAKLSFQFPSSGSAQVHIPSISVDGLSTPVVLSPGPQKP
# How it was run: as §1
# GABPA = molecular target: T3, GABPA (Homo sapiens, UniProt Q06546 1-454)
# T3 sequence: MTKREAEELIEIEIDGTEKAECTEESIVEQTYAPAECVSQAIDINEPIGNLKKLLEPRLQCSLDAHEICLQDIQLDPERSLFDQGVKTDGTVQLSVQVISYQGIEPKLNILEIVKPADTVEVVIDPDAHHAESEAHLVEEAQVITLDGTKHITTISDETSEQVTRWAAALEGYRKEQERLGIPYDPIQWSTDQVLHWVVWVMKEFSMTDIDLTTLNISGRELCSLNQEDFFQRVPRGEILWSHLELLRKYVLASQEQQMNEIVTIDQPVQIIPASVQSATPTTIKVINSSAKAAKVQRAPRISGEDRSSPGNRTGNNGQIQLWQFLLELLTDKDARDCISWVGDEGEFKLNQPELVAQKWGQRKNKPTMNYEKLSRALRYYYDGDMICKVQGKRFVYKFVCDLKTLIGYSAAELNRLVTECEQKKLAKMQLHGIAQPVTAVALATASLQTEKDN
# How it was run: as §1
# ERG = molecular target: T4, ERG (Homo sapiens, UniProt P11308 1-479)
# T4 sequence: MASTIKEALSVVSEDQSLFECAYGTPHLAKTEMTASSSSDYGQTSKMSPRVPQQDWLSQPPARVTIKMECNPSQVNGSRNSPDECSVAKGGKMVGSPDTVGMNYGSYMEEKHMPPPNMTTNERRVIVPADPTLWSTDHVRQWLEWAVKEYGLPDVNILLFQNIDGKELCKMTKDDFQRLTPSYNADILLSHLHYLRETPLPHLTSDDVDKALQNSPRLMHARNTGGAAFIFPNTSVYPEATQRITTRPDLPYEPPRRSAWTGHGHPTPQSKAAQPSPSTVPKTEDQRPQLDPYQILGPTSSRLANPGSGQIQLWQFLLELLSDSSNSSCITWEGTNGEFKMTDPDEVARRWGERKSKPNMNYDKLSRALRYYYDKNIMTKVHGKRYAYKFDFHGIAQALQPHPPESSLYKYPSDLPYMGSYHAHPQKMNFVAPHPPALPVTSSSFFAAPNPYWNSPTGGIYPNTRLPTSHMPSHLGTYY
# How it was run: as §1
# ELF1 = ELF1 (Homo sapiens, UniProt P32519 1-619)
# How it was run: as §1
# EHF = molecular target: T5, EHF (Homo sapiens, UniProt Q9NZC4 1-300)
# T5 sequence: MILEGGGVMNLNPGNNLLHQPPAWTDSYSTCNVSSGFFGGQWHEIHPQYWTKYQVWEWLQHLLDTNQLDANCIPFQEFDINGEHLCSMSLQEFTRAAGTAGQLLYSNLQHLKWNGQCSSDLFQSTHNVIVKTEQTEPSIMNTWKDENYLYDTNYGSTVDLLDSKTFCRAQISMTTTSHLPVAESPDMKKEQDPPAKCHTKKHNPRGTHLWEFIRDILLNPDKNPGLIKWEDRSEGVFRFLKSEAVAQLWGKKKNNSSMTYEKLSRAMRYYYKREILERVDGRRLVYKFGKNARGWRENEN
# How it was run: as §1
# SPI1 = SPI1 (Homo sapiens, UniProt P17947 1-270)
# How it was run: as §1
# SPIB = SPIB (Homo sapiens, UniProt Q01892 1-262)
# How it was run: as §1
# ELK3 = molecular target: T6, ELK3 (Homo sapiens, UniProt P41970 1-407)
# T6 sequence: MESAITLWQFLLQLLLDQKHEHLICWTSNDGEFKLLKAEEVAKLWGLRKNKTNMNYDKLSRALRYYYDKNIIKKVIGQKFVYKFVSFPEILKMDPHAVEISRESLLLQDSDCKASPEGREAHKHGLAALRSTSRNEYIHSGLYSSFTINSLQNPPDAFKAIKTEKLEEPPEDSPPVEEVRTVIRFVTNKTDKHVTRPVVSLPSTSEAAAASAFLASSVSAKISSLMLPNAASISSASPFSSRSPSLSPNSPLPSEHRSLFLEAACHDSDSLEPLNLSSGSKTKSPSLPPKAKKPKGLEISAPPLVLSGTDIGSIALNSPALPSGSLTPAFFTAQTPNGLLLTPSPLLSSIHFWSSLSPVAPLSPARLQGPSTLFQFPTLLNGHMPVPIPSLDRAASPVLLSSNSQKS
# How it was run: as §1
# Sequence of ELF1 (P32519 whole entry): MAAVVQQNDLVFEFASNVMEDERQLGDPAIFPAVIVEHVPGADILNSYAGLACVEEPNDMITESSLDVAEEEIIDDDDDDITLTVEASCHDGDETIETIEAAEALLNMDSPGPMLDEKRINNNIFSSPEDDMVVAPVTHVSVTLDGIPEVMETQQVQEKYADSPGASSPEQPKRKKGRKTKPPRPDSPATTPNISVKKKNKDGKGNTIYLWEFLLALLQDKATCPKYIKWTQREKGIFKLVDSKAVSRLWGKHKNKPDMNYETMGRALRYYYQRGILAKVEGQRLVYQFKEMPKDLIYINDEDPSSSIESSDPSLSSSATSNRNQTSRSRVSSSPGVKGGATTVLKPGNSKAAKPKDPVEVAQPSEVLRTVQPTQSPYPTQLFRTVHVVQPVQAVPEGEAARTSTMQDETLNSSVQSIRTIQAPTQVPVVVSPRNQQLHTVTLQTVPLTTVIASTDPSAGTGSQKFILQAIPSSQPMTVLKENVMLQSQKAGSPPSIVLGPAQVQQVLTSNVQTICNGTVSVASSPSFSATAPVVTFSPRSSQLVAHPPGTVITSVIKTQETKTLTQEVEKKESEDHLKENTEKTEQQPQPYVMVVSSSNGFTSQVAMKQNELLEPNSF
# Sequence of SPIB (Q01892 whole entry): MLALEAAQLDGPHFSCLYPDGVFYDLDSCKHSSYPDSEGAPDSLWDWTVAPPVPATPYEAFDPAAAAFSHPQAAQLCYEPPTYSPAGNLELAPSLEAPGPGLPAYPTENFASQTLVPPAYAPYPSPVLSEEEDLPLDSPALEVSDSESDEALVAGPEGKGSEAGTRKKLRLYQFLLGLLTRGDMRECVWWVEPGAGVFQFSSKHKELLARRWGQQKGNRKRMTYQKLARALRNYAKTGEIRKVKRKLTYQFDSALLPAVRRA
Sequence,binding signal (FLI1),binding signal (ELK1),binding signal (GABPA),binding signal (ERG),binding signal (ELF1),binding signal (EHF),binding signal (SPI1),binding signal (SPIB),binding signal (ELK3)
CTATGA,"1.03 fold enrichment (6-mer frequency, TF over GST control)","1.13 fold enrichment (6-mer frequency, TF over GST control)","1.18 fold enrichment (6-mer frequency, TF over GST control)","1.06 fold enrichment (6-mer frequency, TF over GST control)","1.16 fold enrichment (6-mer frequency, TF over GST control)","1.14 fold enrichment (6-mer frequency, TF over GST control)","1.03 fold enrichment (6-mer frequency, TF over GST control)","1.13 fold enrichment (6-mer frequency, TF over GST control)","1.01 fold enrichment (6-mer frequency, TF over GST control)"
ATTGTC,"1.17 fold enrichment (6-mer frequency, TF over GST control)","1.07 fold enrichment (6-mer frequency, TF over GST control)","1.16 fold enrichment (6-mer frequency, TF over GST control)","1.13 fold enrichment (6-mer frequency, TF over GST control)","1.13 fold enrichment (6-mer frequency, TF over GST control)","1.08 fold enrichment (6-mer frequency, TF over GST control)","1.05 fold enrichment (6-mer frequency, TF over GST control)","1.14 fold enrichment (6-mer frequency, TF over GST control)","1.35 fold enrichment (6-mer frequency, TF over GST control)"
TATATG,"1.28 fold enrichment (6-mer frequency, TF over GST control)","1.38 fold enrichment (6-mer frequency, TF over GST control)","1.3 fold enrichment (6-mer frequency, TF over GST control)","1.36 fold enrichment (6-mer frequency, TF over GST control)","1.43 fold enrichment (6-mer frequency, TF over GST control)","1.34 fold enrichment (6-mer frequency, TF over GST control)","1.41 fold enrichment (6-mer frequency, TF over GST control)","1.36 fold enrichment (6-mer frequency, TF over GST control)","1.38 fold enrichment (6-mer frequency, TF over GST control)"
ATGTAT,"1.34 fold enrichment (6-mer frequency, TF over GST control)","1.32 fold enrichment (6-mer frequency, TF over GST control)","1.27 fold enrichment (6-mer frequency, TF over GST control)","1.35 fold enrichment (6-mer frequency, TF over GST control)","1.3 fold enrichment (6-mer frequency, TF over GST control)","1.28 fold enrichment (6-mer frequency, TF over GST control)","1.28 fold enrichment (6-mer frequency, TF over GST control)","1.32 fold enrichment (6-mer frequency, TF over GST control)","1.36 fold enrichment (6-mer frequency, TF over GST control)"
CCACTC,"1.23 fold enrichment (6-mer frequency, TF over GST control)","1.32 fold enrichment (6-mer frequency, TF over GST control)","1.29 fold enrichment (6-mer frequency, TF over GST control)","1.19 fold enrichment (6-mer frequency, TF over GST control)","1.28 fold enrichment (6-mer frequency, TF over GST control)","1.16 fold enrichment (6-mer frequency, TF over GST control)","1.09 fold enrichment (6-mer frequency, TF over GST control)","1.16 fold enrichment (6-mer frequency, TF over GST control)","1.3 fold enrichment (6-mer frequency, TF over GST control)"
CCATCT,"1.3 fold enrichment (6-mer frequency, TF over GST control)","1.44 fold enrichment (6-mer frequency, TF over GST control)","1.32 fold enrichment (6-mer frequency, TF over GST control)","1.26 fold enrichment (6-mer frequency, TF over GST control)","1.38 fold enrichment (6-mer frequency, TF over GST control)","1.33 fold enrichment (6-mer frequency, TF over GST control)","1.21 fold enrichment (6-mer frequency, TF over GST control)","1.28 fold enrichment (6-mer frequency, TF over GST control)","1.28 fold enrichment (6-mer frequency, TF over GST control)"
TTGCTA,"1.38 fold enrichment (6-mer frequency, TF over GST control)","1.27 fold enrichment (6-mer frequency, TF over GST control)","1.27 fold enrichment (6-mer frequency, TF over GST control)","1.26 fold enrichment (6-mer frequency, TF over GST control)","1.3 fold enrichment (6-mer frequency, TF over GST control)","1.33 fold enrichment (6-mer frequency, TF over GST control)","1.31 fold enrichment (6-mer frequency, TF over GST control)","1.37 fold enrichment (6-mer frequency, TF over GST control)","1.33 fold enrichment (6-mer frequency, TF over GST control)"
